In the supplement of paper PMC10849652:
About 8,800 targets were measured; listed, in parts, are those with a hit and a random draw of the rest. About 0.5% of all pairs of compound and target were hits. A number with no mark means an inactive call.

Legend:
Experiment in all cases: log2 fold change, soluble protein after heating vs DMSO (PISA); higher = thermal stabilisation; K562 lysate, 10 uM; active = over 0.2 and 3.5 SD of the protein, either way, in both replicates (recomputed)
[1] = compound: CN1CC[C@H](c2c(O)cc(O)c3c(=O)cc(-c4ccccc4Cl)oc23)[C@H](O)C1 [alvocidib]
Outline: (§1)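 K562 pellets were dounce-homogenised in PBS pH 7.4 with 1 mM MgCl2, and the crude extract at 1 mg/mL protein was treated with 10 μM compound for 30 min. Aliquots were heated for 3 min across 48°C-58°C, pooled, and brought to 0.5% NP-40 at 4°C; soluble protein was the supernatant after 21,000xg for 90 min. Soluble protein was quantified by TMTpro 16plex LC-MS/MS with channel sums equalised, and reported as log2 fold change in thermal stability against DMSO controls, with values from duplicates.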

[2] = compound: CN1CCc2c(c3ccccc3n2Cc2ccc(C(=O)NO)cc2)C1 [Tubastatin A]
Outline: as §1

[3] = compound: CNC(=O)C1=CC=CC=C1NC2=NC(=NC=C2Cl)NC3=C(C=C(C=C3)N4CCOCC4)OC
Outline: as §1

[4] = compound: CNC(=O)c1ccc(Nc2ncc(C(F)(F)F)c(NCc3nccnc3N(C)S(C)(=O)=O)n2)cc1 [defactinib]
Outline: as §1

[5] = compound: CNc1nc(-c2ccc3c(N)n[nH]c3c2)cc(N2C[C@@H](C(=O)NC3CCCCC3)CC[C@H]2C)n1
Outline: as §1

[6] = compound: COC(=O)N[C@@H](C)CNc1nccc(-c2cn(C(C)C)nc2-c2cc(Cl)cc(NS(C)(=O)=O)c2F)n1 [encorafenib]
Outline: as §1

[7] = compound: COC(=O)[C@H](CCSC)NC(=O)C1=C(C=C(C=C1)NC[C@H](CS)N)C2=CC=CC=C2
Outline: as §1

[8] = compound: COc1cc(Nc2ncc3c(n2)-c2ccc(Cl)cc2C(c2c(F)cccc2OC)=NC3)ccc1C(=O)O [alisertib]
Outline: as §1

[9] = compound: COc1cc2nc(-c3cc(F)ccc3O)nc(N[C@@H]3CNC[C@H]3C(C)(C)O)c2cc1OC
Outline: as §1

[10] = compound: COc1cc2ncnc(Nc3ccc(F)c(Cl)c3)c2cc1OCCCN1CCOCC1 [gefitinib]
Outline: as §1

[11] = compound: CS(=O)(=O)CCNCc1ccc(-c2ccc3ncnc(Nc4ccc(OCc5cccc(F)c5)c(Cl)c4)c3c2)o1 [lapatinib]
Outline: as §1

[12] = compound: CS(=O)(=O)N1CCN(Cc2cc3nc(-c4cccc5[nH]ncc45)nc(N4CCOCC4)c3s2)CC1 [pictilisib]
Outline: as §1

[13] = compound: C[C@@H](Oc1cc(-c2cnn(C3CCNCC3)c2)cnc1N)c1c(Cl)ccc(F)c1Cl [crizotinib]
Outline: as §1

[14] = compound: C[C@H](C1=CC=C(C=C1)C(=O)NC2=C3C=CNC3=NC=C2)N
Outline: as §1

[15] = compound: C[C@H](Nc1ncnc2nc[nH]c12)c1cc2cccc(Cl)c2c(=O)n1-c1ccccc1 [duvelisib]
Outline: as §1

[16] = compound: Cc1cc(Nc2cc(CN3CCOCC3)c3nc(C)c(Cc4ccc(Cl)cc4F)n3n2)n[nH]1 [gandotinib]
Outline: as §1

[17] = compound: Cc1cc(Nc2cc(N3CCN(C)CC3)nc(Sc3ccc(NC(=O)C4CC4)cc3)n2)n[nH]1 [tozasertib]
Outline: as §1

[18] = compound: Cc1ccc(-n2nc(C(C)(C)C)cc2NC(=O)Nc2ccc(OCCN3CCOCC3)c3ccccc23)cc1 [doramapimod]
Outline: as §1

[19] = compound: Cc1ccc(NC(=O)c2ccc(CN3CC[C@H](N(C)C)C3)c(C(F)(F)F)c2)cc1Nc1nccc(-c2cncnc2)n1 [bafetinib]
Outline: as §1

[20] = compound: Cc1cccc(CC(=O)N2CCc3c2ccc(-c2cn(C)c4ncnc(N)c24)c3F)n1
Outline: as §1

Sequence of UniProt P42331 (P42331 whole entry, looked up): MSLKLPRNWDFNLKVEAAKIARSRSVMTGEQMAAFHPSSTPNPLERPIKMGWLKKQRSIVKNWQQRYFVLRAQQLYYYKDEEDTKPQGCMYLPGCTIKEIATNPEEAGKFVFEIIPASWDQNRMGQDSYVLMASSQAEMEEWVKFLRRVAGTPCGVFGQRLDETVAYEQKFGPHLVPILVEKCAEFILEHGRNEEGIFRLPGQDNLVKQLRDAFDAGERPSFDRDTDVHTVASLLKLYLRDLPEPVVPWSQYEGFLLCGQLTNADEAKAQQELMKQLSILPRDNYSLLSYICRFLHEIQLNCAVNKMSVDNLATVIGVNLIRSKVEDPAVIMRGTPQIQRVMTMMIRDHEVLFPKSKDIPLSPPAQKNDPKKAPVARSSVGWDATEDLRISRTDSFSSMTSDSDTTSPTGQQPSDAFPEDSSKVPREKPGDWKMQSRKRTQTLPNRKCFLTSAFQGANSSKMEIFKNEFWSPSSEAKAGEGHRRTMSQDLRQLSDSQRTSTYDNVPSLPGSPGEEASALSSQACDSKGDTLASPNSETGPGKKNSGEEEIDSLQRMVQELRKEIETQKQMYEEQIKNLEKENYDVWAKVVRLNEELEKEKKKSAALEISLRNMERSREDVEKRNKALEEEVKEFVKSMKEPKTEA
Sequence of UniProt P04083 (P04083 whole entry, looked up): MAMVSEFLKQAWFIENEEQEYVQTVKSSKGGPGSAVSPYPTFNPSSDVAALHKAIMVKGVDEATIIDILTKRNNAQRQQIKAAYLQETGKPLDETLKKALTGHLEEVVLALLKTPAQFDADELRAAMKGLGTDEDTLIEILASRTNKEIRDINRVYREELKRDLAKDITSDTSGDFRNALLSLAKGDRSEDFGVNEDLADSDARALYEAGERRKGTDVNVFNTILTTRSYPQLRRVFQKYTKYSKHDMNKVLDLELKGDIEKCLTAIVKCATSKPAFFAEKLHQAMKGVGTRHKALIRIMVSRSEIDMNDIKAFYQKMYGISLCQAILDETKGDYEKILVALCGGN
Sequence of UniProt Q15067 (Q15067 whole entry, looked up): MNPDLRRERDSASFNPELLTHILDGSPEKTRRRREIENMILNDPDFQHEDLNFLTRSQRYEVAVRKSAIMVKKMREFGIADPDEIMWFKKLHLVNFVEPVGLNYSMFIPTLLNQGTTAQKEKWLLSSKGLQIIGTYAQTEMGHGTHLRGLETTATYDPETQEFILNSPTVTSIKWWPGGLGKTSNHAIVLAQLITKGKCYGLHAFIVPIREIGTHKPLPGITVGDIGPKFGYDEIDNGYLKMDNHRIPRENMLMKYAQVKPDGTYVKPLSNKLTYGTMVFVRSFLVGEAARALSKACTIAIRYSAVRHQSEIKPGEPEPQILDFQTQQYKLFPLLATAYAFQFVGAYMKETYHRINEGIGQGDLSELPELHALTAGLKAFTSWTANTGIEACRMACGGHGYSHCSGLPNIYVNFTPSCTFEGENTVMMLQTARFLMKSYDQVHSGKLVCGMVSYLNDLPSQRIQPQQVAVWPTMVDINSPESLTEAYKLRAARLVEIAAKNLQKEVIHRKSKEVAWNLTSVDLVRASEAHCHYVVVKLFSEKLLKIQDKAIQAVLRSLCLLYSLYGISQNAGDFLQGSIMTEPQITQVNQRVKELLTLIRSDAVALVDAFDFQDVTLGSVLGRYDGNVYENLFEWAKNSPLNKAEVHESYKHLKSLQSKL
Sequence of UniProt Q9NP73 (Q9NP73 whole entry, looked up): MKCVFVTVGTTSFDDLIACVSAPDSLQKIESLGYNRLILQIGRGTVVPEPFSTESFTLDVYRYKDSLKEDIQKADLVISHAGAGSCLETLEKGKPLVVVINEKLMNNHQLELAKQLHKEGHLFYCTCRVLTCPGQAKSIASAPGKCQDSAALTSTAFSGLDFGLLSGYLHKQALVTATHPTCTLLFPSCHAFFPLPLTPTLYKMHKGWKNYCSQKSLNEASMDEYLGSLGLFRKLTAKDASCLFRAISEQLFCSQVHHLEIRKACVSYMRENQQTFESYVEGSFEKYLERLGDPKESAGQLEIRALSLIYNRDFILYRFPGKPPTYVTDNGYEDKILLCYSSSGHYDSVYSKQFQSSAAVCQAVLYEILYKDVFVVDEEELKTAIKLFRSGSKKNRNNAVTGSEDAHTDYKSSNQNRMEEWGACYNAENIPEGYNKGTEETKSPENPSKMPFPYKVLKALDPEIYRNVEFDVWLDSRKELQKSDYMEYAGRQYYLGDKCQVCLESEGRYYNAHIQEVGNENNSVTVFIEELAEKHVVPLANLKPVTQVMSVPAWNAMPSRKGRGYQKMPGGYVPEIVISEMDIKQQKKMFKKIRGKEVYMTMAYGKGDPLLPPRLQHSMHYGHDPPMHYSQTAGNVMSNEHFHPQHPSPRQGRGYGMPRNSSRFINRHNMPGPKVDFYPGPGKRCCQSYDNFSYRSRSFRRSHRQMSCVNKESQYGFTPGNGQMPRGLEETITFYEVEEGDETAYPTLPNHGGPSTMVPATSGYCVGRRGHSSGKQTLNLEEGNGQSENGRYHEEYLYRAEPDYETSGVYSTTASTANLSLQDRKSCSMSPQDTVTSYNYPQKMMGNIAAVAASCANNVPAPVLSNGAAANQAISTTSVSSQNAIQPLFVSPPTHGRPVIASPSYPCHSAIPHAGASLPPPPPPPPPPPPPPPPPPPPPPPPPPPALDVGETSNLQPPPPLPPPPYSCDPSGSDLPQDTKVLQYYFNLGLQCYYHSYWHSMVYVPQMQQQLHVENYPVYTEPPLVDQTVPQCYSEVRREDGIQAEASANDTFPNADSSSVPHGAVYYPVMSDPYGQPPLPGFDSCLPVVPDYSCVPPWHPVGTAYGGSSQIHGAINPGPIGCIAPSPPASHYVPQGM
Sequence of UniProt Q9NRW3 (Q9NRW3 whole entry, looked up): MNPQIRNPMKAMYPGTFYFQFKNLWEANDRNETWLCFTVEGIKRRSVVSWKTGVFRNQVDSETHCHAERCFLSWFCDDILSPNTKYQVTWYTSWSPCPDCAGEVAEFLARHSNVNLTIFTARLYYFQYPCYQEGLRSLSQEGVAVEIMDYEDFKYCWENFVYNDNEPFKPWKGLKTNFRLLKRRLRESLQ
Sequence of UniProt Q9BRQ8 (Q9BRQ8 whole entry, looked up): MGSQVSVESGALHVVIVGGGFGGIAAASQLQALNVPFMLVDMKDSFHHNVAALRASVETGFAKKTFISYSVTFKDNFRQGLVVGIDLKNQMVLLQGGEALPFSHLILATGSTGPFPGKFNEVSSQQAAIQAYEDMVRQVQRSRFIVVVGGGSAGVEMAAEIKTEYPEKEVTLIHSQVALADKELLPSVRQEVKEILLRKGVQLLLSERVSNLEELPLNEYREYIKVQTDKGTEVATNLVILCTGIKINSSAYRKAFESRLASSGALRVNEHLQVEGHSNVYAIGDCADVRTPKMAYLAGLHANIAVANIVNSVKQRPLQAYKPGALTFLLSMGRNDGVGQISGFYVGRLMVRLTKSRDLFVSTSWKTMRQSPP
Sequence of UniProt P53396 (P53396 whole entry, looked up): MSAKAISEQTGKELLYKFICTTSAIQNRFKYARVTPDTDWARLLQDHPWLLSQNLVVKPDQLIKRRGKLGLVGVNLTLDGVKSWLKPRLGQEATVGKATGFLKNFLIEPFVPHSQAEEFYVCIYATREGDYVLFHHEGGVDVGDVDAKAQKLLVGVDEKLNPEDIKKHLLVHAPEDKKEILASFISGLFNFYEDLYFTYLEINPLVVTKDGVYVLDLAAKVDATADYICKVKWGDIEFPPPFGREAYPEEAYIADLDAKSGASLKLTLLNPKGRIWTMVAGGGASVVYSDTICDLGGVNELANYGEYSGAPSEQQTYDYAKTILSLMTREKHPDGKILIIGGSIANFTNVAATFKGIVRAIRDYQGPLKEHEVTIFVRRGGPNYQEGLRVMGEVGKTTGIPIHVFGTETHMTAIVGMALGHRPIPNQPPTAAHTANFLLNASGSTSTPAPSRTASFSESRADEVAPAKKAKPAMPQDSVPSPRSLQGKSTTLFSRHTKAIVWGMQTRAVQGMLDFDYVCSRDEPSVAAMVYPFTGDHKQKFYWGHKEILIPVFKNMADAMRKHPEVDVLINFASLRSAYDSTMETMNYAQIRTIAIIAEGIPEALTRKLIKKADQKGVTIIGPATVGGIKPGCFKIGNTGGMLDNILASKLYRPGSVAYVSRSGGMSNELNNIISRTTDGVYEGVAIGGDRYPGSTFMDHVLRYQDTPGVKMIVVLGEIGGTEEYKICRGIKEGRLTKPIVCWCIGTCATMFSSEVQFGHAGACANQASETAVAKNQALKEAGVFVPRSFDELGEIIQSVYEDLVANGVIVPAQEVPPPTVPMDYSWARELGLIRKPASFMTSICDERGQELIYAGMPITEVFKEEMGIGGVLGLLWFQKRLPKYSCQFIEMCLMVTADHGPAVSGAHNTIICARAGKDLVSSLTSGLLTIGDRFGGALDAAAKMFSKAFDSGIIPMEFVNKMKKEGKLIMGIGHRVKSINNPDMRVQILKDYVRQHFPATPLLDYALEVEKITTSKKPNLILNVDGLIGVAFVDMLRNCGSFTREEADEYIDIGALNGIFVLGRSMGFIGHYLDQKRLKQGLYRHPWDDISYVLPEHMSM
Sequence of UniProt Q9NWX5 (Q9NWX5 whole entry, looked up): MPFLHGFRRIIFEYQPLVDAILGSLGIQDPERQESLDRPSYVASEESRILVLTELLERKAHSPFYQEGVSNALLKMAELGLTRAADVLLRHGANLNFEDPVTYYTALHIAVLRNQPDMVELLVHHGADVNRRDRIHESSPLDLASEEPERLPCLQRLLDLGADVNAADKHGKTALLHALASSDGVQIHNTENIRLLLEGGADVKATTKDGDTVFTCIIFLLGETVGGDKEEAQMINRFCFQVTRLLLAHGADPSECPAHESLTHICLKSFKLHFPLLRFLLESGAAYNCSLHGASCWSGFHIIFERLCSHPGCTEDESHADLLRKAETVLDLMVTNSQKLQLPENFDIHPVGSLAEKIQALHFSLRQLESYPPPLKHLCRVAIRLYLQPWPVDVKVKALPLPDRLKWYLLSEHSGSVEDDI

Target	log2 fold change [1]	log2 fold change [2]	log2 fold change [3]	log2 fold change [4]	log2 fold change [5]	log2 fold change [6]	log2 fold change [7]	log2 fold change [8]	log2 fold change [9]	log2 fold change [10]	log2 fold change [11]	log2 fold change [12]	log2 fold change [13]	log2 fold change [14]	log2 fold change [15]	log2 fold change [16]	log2 fold change [17]	log2 fold change [18]	log2 fold change [19]	log2 fold change [20]
ACOX1 isoform 2 (UniProt Q15067)	-0.049	0.041	0.012	0.012	0.017	-0.015	-0.255 (active)	0	0.01	0.018	-0.003	-0.003	-0.004	-0.112	-0.012	0.167	0.043	0.024	-0.01	0.054
ALG13 (UniProt Q9NP73)	-0.039	-0.065	0.122	0.028	0.053	0.059	-0.082	-0.059	0	-0.224	0.017	-0.002	-0.12	-0.075	0	0.044	-0.091	-0.015	-0.025	0.127
ABCF2 isoform 2 (UniProt Q9UG63)	0.004	-0.169	-0.001	-0.039	0.005	-0.005	0.08	0.014	0.025	-0.02	-0.038	-0.005	-0.011	-0.001	0.021	-0.097	0.057	-0.002	-0.025	-0.024
AK2 (UniProt P54819)	-0.003	0.05	-0.019	0.016	0.033	-0.025	-0.018	0.008	-0.025	0.019	0.058	-0.005	-0.007	0.076	-0.031	0	0	0.061	0.005	-0.046
ABHD12 isoform 2 (UniProt Q8N2K0)	0.02	0.001	0.039	-0.004	0.003	0.046	-0.018	-0.031	-0.03	-0.045	-0.006	-0.069	-0.04	0.078	-0.057	-0.095	0.06	0.04	0.062	-0.063
ANXA1 (UniProt P04083)	-0.025	-0.005	-0.021	-0.007	-0.055	-0.021	0.028	0.001	0.008	-0.012	0.005	0.013	0.018	-0.013	0.016	-0.005	0.012	0.008	0.038	0.028
ARHGAP25 isoform 4 (UniProt P42331)	-0.032	-0.122	0.04	0.055	0.054	-0.009	0.038	0.012	-0.004	-0.009	0.011	-0.024	-0.053	-0.011	0.008	-0.024	-0.006	-0.005	-0.075	0.081
ANP32E (UniProt Q9BTT0)	0	0.079	-0.007	-0.018	0.056	-0.037	-0.008	-0.019	0.007	-0.061	-0.026	0.003	0.007	-0.017	0.015	0.013	0.041	-0.017	-0.003	-0.032
ABHD16A (UniProt O95870)	0.036	0.066	-0.077	0.009	0.054	-0.074	0.245 (active)	-0.029	-0.004	-0.021	0.032	0.028	0.018	0.006	-0.078	0.081	-0.072	0.013	0.018	-0.021
AIFM2 (UniProt Q9BRQ8)	-0.032	0.044	0.114	0.045	0.099	0.024	0.107	-0.032	-0.034	0.038	0.132	-0.024	0.06	-0.143	0.004	0.507 (active)	-0.014	0.307	0.086	0.089
AP1G2 (UniProt O75843)	0.04	-0.099	0.068	-0.006	0.036	-0.03	-0.015	0.037	0.056	0.03	0.068	-0.008	-0.095	-0.049	-0.02	0	-0.02	-0.004	0.026	0.039
ASB6 (UniProt Q9NWX5)	0.097	0.014	-0.006	0.019	0.099	-0.1	0.174	-0.001	0.073	-0.046	-0.04	-0.029	0.01	0.093	0.008	-0.065	-0.159	0.004	-0.055	-0.028
ASCC2 (UniProt Q9H1I8)	-0.009	-0.105	0.002	0	-0.003	0.007	0.037	-0.014	0.016	-0.057	-0.012	0.049	-0.044	0.048	0.04	-0.026	0.023	-0.007	-0.205	-0.002
ACLY (UniProt P53396)	0.022	0.078	-0.006	-0.036	0.01	-0.043	0.133	0.016	0.003	0.004	-0.011	-0.009	-0.005	-0.025	0.012	0.01	0.003	0.015	0.008	0.013
ADAMTS5 (UniProt Q9UNA0)	-0.33	0.149	0.105	-0.052	0.278	-0.134	-0.012	0.073	0.109	-0.093	-0.102	-0.015	-0.139	-0.843 (active)	-0.004	0.332	0.011	0.04	-0.211	0.33
APOBEC3C (UniProt Q9NRW3)	-0.019	-0.121	0.018	0.013	-0.007	0.047	-0.067	0.009	0.003	-0.005	0.011	0.033	-0.09	-0.058	0.021	0.066	-0.055	0.1	-0.023	0.153
